# The source made the active and inactive calls. The rule behind the calls is not given here.
# Molecular target: Dual specificity protein kinase CLK1 (Homo sapiens) (UniProt P49759)
# Assay: ligand-induced CLK1 melting temperature shift – biophysical, recombinant human kinase, DSF (AID 382)
# Details: Recombinant CLK1, thermal shift (DSF), at 10 µM, protein 2 µM, buffer 10 mM HEPES, pH 7.5, NaCl 150 mM, with 50 µM L-Arg/L-Glu (1:1), stronger effect = higher value
# Dual specificity protein kinase CLK1 (Homo sapiens), sequence (P49759 whole entry, looked up): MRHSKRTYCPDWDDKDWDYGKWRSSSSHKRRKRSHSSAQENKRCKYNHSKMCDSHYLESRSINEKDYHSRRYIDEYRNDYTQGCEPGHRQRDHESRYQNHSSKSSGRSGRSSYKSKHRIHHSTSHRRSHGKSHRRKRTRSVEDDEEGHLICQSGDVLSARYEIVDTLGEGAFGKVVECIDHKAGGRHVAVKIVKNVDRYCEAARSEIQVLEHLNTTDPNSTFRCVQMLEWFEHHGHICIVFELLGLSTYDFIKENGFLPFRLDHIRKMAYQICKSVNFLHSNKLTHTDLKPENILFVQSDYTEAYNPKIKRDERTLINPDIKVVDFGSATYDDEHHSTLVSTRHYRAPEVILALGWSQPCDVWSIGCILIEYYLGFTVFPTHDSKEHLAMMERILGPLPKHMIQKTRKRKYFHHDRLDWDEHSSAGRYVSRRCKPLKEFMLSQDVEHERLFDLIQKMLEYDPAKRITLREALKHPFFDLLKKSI
row,SMILES,Tm shift
1,COc1cccc(-c2cnn3ccc(Nc4cccc(Cl)c4)nc23)c1,6 Celsius (active)
2,COCCNc1ccc2ncc(-c3cccc(C(C)=O)c3)n2n1,5.1 Celsius (active)
3,CCC(CO)Nc1ccc2ncc(-c3ccc(CO)cc3)n2n1 (centres undefined),5.3 Celsius (active)
4,CCC(CO)Nc1ccc2ncc(-c3cccc(C(C)=O)c3)n2n1 (centres undefined),6.1 Celsius (active)

# From PubChem BioAssay AID382 (SGCOxCompounds, 2006)
